Laboratory results: ChEMBL document CHEMBL1157539, “Thousands of chemical starting points for antimalarial lead identification” (Nature, 2010)

Experiments:
Type in all cases: functional
Plasmodium falciparum [1] = test: GSK_TCMDC: Inhibition of Plasmodium falciparum 3D7 in whole red blood cells, using parasite LDH activity as an index of growth. Test compounds present at 2uM
Plasmodium falciparum [2] = test: GSK_TCMDC: Inhibition of Plasmodium falciparum Dd2 in whole red blood cells, using parasite LDH activity as an index of growth. Test compounds present at 2uM
HepG2 = test: GSK_TCMDC: Percent inhibition of human HepG2 cell line. Test compounds present at 10uM.

Structure (SMILES): CN(C)Cc1cccc(-c2cc3c(-c4cnn(C)c4)c(Cl)cnc3[nH]2)c1
- Inhibition (Plasmodium falciparum [1]): 96%
- Inhibition (Plasmodium falciparum [2]): 21%
- Inhibition (HepG2): 75%

Structure (SMILES): Cc1nc(-c2nc(NCCc3c(C)noc3C)ncc2-c2ccsc2)sc1C
- Inhibition (Plasmodium falciparum [1]): 87%
- Inhibition (Plasmodium falciparum [2]): 85%
- Inhibition (HepG2): 12%

Structure (SMILES): COc1ccc(Nc2nccc(N3CCC(NC(=O)Nc4cc(C)ccc4C)C3)n2)cc1 (stereo not given)
- Inhibition (Plasmodium falciparum [1]): 91%
- Inhibition (Plasmodium falciparum [2]): 37%
- Inhibition (HepG2): 10%

Structure (SMILES): Cc1cccc(CC2CC(=O)N(c3ccc([N+](=O)[O-])cc3)C2=O)c1 (stereo not given)
- Inhibition (Plasmodium falciparum [1]): 95%
- Inhibition (Plasmodium falciparum [2]): 1%
- Inhibition (HepG2): 11%

Structure (SMILES): CCn1c(Sc2ccc([N+](=O)[O-])c(C#N)c2)nnc1-c1cccc(Cl)c1
- Inhibition (Plasmodium falciparum [1]): 89%
- Inhibition (Plasmodium falciparum [2]): 22%
- Inhibition (HepG2): 8%

Structure (SMILES): CCC(CC)CN1C(=O)C(C)(c2ccccc2)N=C1N.O=C(O)C(F)(F)F (stereo not given)
- Inhibition (Plasmodium falciparum [1]): 84%
- Inhibition (Plasmodium falciparum [2]): 11%
- Inhibition (HepG2): 1%

Structure (SMILES): Nc1nc(F)nc2nc[nH]c12
- Inhibition (Plasmodium falciparum [1]): 89%
- Inhibition (Plasmodium falciparum [2]): 25%
- Inhibition (HepG2): 78%

Structure (SMILES): CC(C)C1C(O)=C(c2ccc3ccccc3c2)C(=O)N1Cc1cccc(F)c1 (stereo not given)
- Inhibition (Plasmodium falciparum [1]): 97%
- Inhibition (Plasmodium falciparum [2]): 82%
- Inhibition (HepG2): 3%

Structure (SMILES): NC1CCN(Cc2cccc(-c3csc(-c4nc5ccccc5[nH]4)c3)c2)C1.O=C(O)C(F)(F)F (stereo not given)
- Inhibition (Plasmodium falciparum [1]): 99%
- Inhibition (Plasmodium falciparum [2]): 10%
- Inhibition (HepG2): 10%

Structure (SMILES): Br.Oc1cccc(CCNCCCCCCNCCc2ccc(Cl)cc2)c1
- Inhibition (Plasmodium falciparum [1]): 96%
- Inhibition (Plasmodium falciparum [2]): 0%
- Inhibition (HepG2): 23%

Structure (SMILES): Cc1cccc(CN2CCCN(Cc3ccc(C(=O)Nc4ccc(Cl)cc4)cc3)CC2)c1.O=C(O)C(F)(F)F
- Inhibition (Plasmodium falciparum [1]): 92%
- Inhibition (Plasmodium falciparum [2]): 17%
- Inhibition (HepG2): 54%

Structure (SMILES): Cc1cccc2nc(-c3ccc(-c4cccc(CN5CCN(CC6CCCN(C)C6)CC5)c4)s3)[nH]c12.O=C(O)C(F)(F)F (stereo not given)
- Inhibition (Plasmodium falciparum [1]): 100%
- Inhibition (Plasmodium falciparum [2]): 99%
- Inhibition (HepG2): 47%

Structure (SMILES): COc1cc(-c2nc(C(C)(C)CN)[nH]c2-c2ccncc2)ccc1Br.Cl
- Inhibition (Plasmodium falciparum [1]): 97%
- Inhibition (Plasmodium falciparum [2]): 95%
- Inhibition (HepG2): 17%

Structure (SMILES): CC(C)(C)CNc1noc(-c2sccc2Br)n1
- Inhibition (Plasmodium falciparum [1]): 82%
- Inhibition (Plasmodium falciparum [2]): 71%
- Inhibition (HepG2): 4%

Structure (SMILES): Cc1cccc(C)c1CNc1nc(N2CCOCC2)cc2c(C)c(C)[nH]c12.Cl
- Inhibition (Plasmodium falciparum [1]): 92%
- Inhibition (Plasmodium falciparum [2]): 64%
- Inhibition (HepG2): 51%

Structure (SMILES): CCCCCCSc1nnc(COc2cccc3ccccc23)n1-c1ccc(OC)cc1
- Inhibition (Plasmodium falciparum [1]): 99%
- Inhibition (Plasmodium falciparum [2]): 100%
- Inhibition (HepG2): 19%

Structure (SMILES): CCCC(C)Nc1nc(C)cc(NCCC(=O)Nc2ccccc2)n1.O=C(O)C(F)(F)F (stereo not given)
- Inhibition (Plasmodium falciparum [1]): 96%
- Inhibition (Plasmodium falciparum [2]): 11%
- Inhibition (HepG2): 12%

Structure (SMILES): Cc1cccc2nc(-c3ccc(-c4cccc(NC(=O)C(C)CN(C)C)c4)cc3)[nH]c12 (stereo not given)
- Inhibition (Plasmodium falciparum [1]): 99%
- Inhibition (Plasmodium falciparum [2]): 61%
- Inhibition (HepG2): 20%

Structure (SMILES): CN(C)Cc1ccc(-c2cccc(NC(=O)c3ccc(Cl)cc3)c2)cc1.O=C(O)C(F)(F)F
- Inhibition (Plasmodium falciparum [1]): 94%
- Inhibition (Plasmodium falciparum [2]): 13%
- Inhibition (HepG2): 24%

Structure (SMILES): Cc1sc2nc(CSc3ccccc3)nc(N3CCN(CC(=O)NC4CC4)CC3)c2c1C
- Inhibition (Plasmodium falciparum [1]): 96%
- Inhibition (Plasmodium falciparum [2]): 95%
- Inhibition (HepG2): 2%

Structure (SMILES): CN1CCN(CCc2ccc(N/C=C3\C(=O)Nc4ccc5ncccc5c43)cc2)CC1.Cl
- Inhibition (Plasmodium falciparum [1]): 100%
- Inhibition (Plasmodium falciparum [2]): 98%
- Inhibition (HepG2): 51%

Structure (SMILES): O=C(O)C[C@H](NC(=O)c1cc(-c2ccc3c(c2)OCO3)no1)C(=O)O.O=C(O)C[C@H](NC(=O)c1conc1-c1ccc2c(c1)OCO2)C(=O)O
- Inhibition (Plasmodium falciparum [1]): 98%
- Inhibition (Plasmodium falciparum [2]): 0%
- Inhibition (HepG2): 0%

Structure (SMILES): CCCCN(C(=O)c1ccccc1C)c1nnc(-c2ccccc2C)s1
- Inhibition (Plasmodium falciparum [1]): 92%
- Inhibition (Plasmodium falciparum [2]): 94%
- Inhibition (HepG2): 10%

Structure (SMILES): Cc1ccc(Nc2nccc(Nc3ccc4c(c3)nc(Nc3cc(C(C)(C)C)on3)n4C)n2)cc1S(C)(=O)=O
- Inhibition (Plasmodium falciparum [1]): 100%
- Inhibition (Plasmodium falciparum [2]): 99%
- Inhibition (HepG2): 30%

Structure (SMILES): COc1cccc(C(=O)NCc2cccs2)c1Oc1ccccc1
- Inhibition (Plasmodium falciparum [1]): 98%
- Inhibition (Plasmodium falciparum [2]): 4%
- Inhibition (HepG2): 0%

Structure (SMILES): CCCCCCCN1CCC(CC(=O)Nc2ccnc3ccc(OC)cc23)C(CC)C1 (stereo not given)
- Inhibition (Plasmodium falciparum [1]): 100%
- Inhibition (Plasmodium falciparum [2]): 75%
- Inhibition (HepG2): 14%

Structure (SMILES): O=C(Cc1ccccc1)NC(CCN1CCC(N(C2CC2)S(=O)(=O)c2cccc(C(F)(F)F)c2)CC1)c1ccc(Cl)c(Cl)c1 (stereo not given)
- Inhibition (Plasmodium falciparum [1]): 85%
- Inhibition (Plasmodium falciparum [2]): 27%
- Inhibition (HepG2): 19%

Structure (SMILES): Cc1cc(N2CCCC2)nc(Nc2ccc(NC(=O)C(C)(C)C)cc2)n1
- Inhibition (Plasmodium falciparum [1]): 95%
- Inhibition (Plasmodium falciparum [2]): 15%
- Inhibition (HepG2): 24%

Structure (SMILES): CCOc1cc2c(cc1S(=O)(=O)c1ccc(COc3ccc(C(F)(F)F)cc3)cc1)CCN(C)CC2.Cl
- Inhibition (Plasmodium falciparum [1]): 87%
- Inhibition (Plasmodium falciparum [2]): 14%
- Inhibition (HepG2): 27%

Structure (SMILES): Cc1nc(-c2ccc(-c3ccc(C(=O)Nc4ccc(I)c(OCCN5CCCC5)c4)cc3)c(C)c2)no1.Cl
- Inhibition (Plasmodium falciparum [1]): 95%
- Inhibition (Plasmodium falciparum [2]): 35%
- Inhibition (HepG2): 96%
